Experimental data as given in paper PMC7819943, “Rice protein-binding microarrays: a tool to detect cis-acting elements near promoter regions in rice”.
Whole data set: some 68,000 sequences, median “fluorescence intensity (a.u.)” near 9,100, cut for the highest 2% near 16,000. The sample holds the highest values, similar sequences and a random draw of the others, so the mix is not that of the screen.

Target: OsWRKY34 (Oryza sativa, UniProt Q0JBA9 1-250)
Assay: protein-binding microarray (RPBM); PBS, 2% BSA, 51.3 ng/ul salmon testes DNA, 50 uM zinc acetate, 200 nM TF, 25 C, 1 h; high values mean tight binding
Settings: protein: recombinant; tags: N-terminal polyhistidine and DsRed monomer fusion (pET32a); label: CyDye5-dUTP incorporated in the synthesized complementary strand; 3' TTTTT single-stranded linker to array surface; dsDNA, one strand shown
Outline: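 A custom Agilent array was converted to double-stranded form by primer extension with Cy5-dUTP and blocked with 2% BSA. Protein at 200 nM in PBS with 2% BSA, salmon testes DNA and 50 µM zinc acetate was applied for 1 h at 25 °C, followed by washing. The proteins were polyhistidine–DsRed N-terminal fusions of transcription factors, expressed in E. coli BL21-CodonPlus and Ni–NTA-purified. The binding signal is per-feature fluorescence intensity (arbitrary units) from an Axon 4000B scanner.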

Chain of OsWRKY34 (Q0JBA9 entry or part of it): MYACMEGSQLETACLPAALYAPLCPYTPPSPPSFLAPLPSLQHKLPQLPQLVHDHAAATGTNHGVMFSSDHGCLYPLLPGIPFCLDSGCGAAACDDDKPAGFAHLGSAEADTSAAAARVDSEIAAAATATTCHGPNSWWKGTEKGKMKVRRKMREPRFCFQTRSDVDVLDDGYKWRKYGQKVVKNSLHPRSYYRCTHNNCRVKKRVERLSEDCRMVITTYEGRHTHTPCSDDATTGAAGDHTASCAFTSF

| Sequence | binding signal |
| --- | --- |
| GCGCCGACTGCCCGTCCGCCCCGTTGCTGCTGTGCGCACTCGGAGTCACCTAGTGCAG | 8290 fluorescence intensity (a.u.) |
| GGTTCTCTTTTCTTTTCTTTTCTTTTCTCCTGGAGTTTTTCGGAGTCACCTAGTGCAG | 9120 fluorescence intensity (a.u.) |
| TTATCAAATATTCCATCCGTCTTTTTTGATATTTTAATTTCGGAGTCACCTAGTGCAG | 9840 fluorescence intensity (a.u.) |
| CTCCTGGCAACCCCATGCACTGCTTTTGCTGCCCTTAAGTCGGAGTCACCTAGTGCAG | 8620 fluorescence intensity (a.u.) |
| AGCTTAACACGCGCCACTTGCCCCTATTTAGCCGCGCCATCGGAGTCACCTAGTGCAG | 9920 fluorescence intensity (a.u.) |
| CCGTCCGCCATTGCAGCTTCGTTGTTCTGTACCTTCTTGCCGGAGTCACCTAGTGCAG | 10900 fluorescence intensity (a.u.) |
| AACCCTCATCTACTTCTGGCCCTCTAAGAGTTCTCCACTACGGAGTCACCTAGTGCAG | 8400 fluorescence intensity (a.u.) |
| TTTTCATCTGAGCTTATGTTCCAACTTTTATTTTTAATCACGGAGTCACCTAGTGCAG | 8780 fluorescence intensity (a.u.) |
| TTCTCTACATTGTTCATTTAGTATTTTTTTCTTTTCATTTCGGAGTCACCTAGTGCAG | 10700 fluorescence intensity (a.u.) |
| TACTGCCGTCGCCGTCGCCCCACGTTTCCTTCTCCAGTTTCGGAGTCACCTAGTGCAG | 8300 fluorescence intensity (a.u.) |
| ATTTTACTCTTTTGACTATATTGGTTCGGTTGAAGTTTTACGGAGTCACCTAGTGCAG | 23100 fluorescence intensity (a.u.) |
| AAACTAATTTTCTGTGACACTTCCAAGTGCATACCGGAGTCGGAGTCACCTAGTGCAG | 8660 fluorescence intensity (a.u.) |
| CTCACAGTAAGCTTGTCCAACAGATCCATTCCTAACCTACCGGAGTCACCTAGTGCAG | 8140 ± 110 fluorescence intensity (a.u.) |
| TGGCAGGGTTGCATGGTTCTGGAGGGCGGGCTGTTATATTCGGAGTCACCTAGTGCAG | 13500 fluorescence intensity (a.u.) |
| ACGCCGTTGGCTTTTTAGCATATATTTGACCATTCATCTTCGGAGTCACCTAGTGCAG | 8190 fluorescence intensity (a.u.) |
| GCCTATTTTTTCGTACGGAGTTGGCTTGTAGTAGTTGCATCGGAGTCACCTAGTGCAG | 8950 fluorescence intensity (a.u.) |
| GCGCCGTTGTTCTTCCTGCCACATCCATCCTGGTGAGCACCGGAGTCACCTAGTGCAG | 12700 fluorescence intensity (a.u.) |
| TTCGAAATGTTTGACGCCGTTGACTTTTTAGCATATGTTTCGGAGTCACCTAGTGCAG | 13200 fluorescence intensity (a.u.) |
| ATTGATATCAAACCGTTTCTTTTGTCATATTCGTCATTTCCGGAGTCACCTAGTGCAG | 17700 fluorescence intensity (a.u.) |
| CGAAATGGGAGGCGGGGTTTAGGGTTTCCGGCGGGGAGGGCGGAGTCACCTAGTGCAG | 25200 fluorescence intensity (a.u.) |

| Sequence | binding signal |
| --- | --- |
| ACCGACTCAAAAACCTAACGGCACTTTTTTTATTTTCAACCGGAGTCACCTAGTGCAG | 10600 fluorescence intensity (a.u.) |
| TCTCTCTCTCTCTCTCTTCTCTTCTCTTTGTTTTCTTGTTCGGAGTCACCTAGTGCAG | 9940 fluorescence intensity (a.u.) |
| AGGTGTAATAGTATTTTGTTGTCTAATTGGTTTTGATTGTCGGAGTCACCTAGTGCAG | 11400 fluorescence intensity (a.u.) |
| AGGTGTGTATCGTACCGTGGCGGGCGCTTTCCTGGTGGGGCGGAGTCACCTAGTGCAG | 10200 fluorescence intensity (a.u.) |
| CGTCTCGTTTCTCATCTCAAAATTTCGCGCCTCGTCGCCGCGGAGTCACCTAGTGCAG | 8640 fluorescence intensity (a.u.) |
| TGAAAGGGGTTGATGTGTGGTGAAGGGTAGGTAATTTGTACGGAGTCACCTAGTGCAG | 10700 fluorescence intensity (a.u.) |
| GCCGCTCACAGCCGTCTTCGCTTGCCCGCCGCCATCGCCACGGAGTCACCTAGTGCAG | 17500 fluorescence intensity (a.u.) |
| CGGCGGGTTAGGGTTTGGGGTTGGGGTAAGGATAGGAGGGCGGAGTCACCTAGTGCAG | 14200 fluorescence intensity (a.u.) |
| TGGTGGGCGGTGGAGTTATTTTCTTAATAGAGCATTGAGACGGAGTCACCTAGTGCAG | 23900 fluorescence intensity (a.u.) |
| TCCACATCATCCGACCAACTCTACCAGCCATTCCACCCGCCGGAGTCACCTAGTGCAG | 9160 fluorescence intensity (a.u.) |
| GGAGGGGCGGGGTGGCGCGGCGAGGCCGGCGACAAGGCCGCGGAGTCACCTAGTGCAG | 9130 fluorescence intensity (a.u.) |
| CTCTCTCCTACTGTAGGCCACCACCACCGCGACCGCACGACGGAGTCACCTAGTGCAG | 9340 fluorescence intensity (a.u.) |
| ACTTTTTAAAACATGTTTGACCGTTCATCTTATTTAAAAACGGAGTCACCTAGTGCAG | 8690 fluorescence intensity (a.u.) |
| ATAAGATATTTTTGACTTTGGTCAAAGTCAAATTGTTTCACGGAGTCACCTAGTGCAG | 15300 fluorescence intensity (a.u.) |
| CTGCGCTCTCCATTGTTTTGTGTTGTGTTTGTTTGCAGTCCGGAGTCACCTAGTGCAG | 17700 fluorescence intensity (a.u.) |
| ATGGTTCGATTATTGGTGGAGTTCTCTCTCGGTTTCTCCGCGGAGTCACCTAGTGCAG | 10600 fluorescence intensity (a.u.) |
| CTTGCGGTTCATTTGGGGTTGGTTGGTTCTAGGGTACTGTCGGAGTCACCTAGTGCAG | 16700 fluorescence intensity (a.u.) |
| TTTCCTCATTTATTCACCTGTCACACCATCTTTCATCATACGGAGTCACCTAGTGCAG | 9590 fluorescence intensity (a.u.) |
| TTCACTATTGGGTGTTTTTGTCTCGATTCACCTTCATCGTCGGAGTCACCTAGTGCAG | 8840 fluorescence intensity (a.u.) |
| TGTTTGCTTATTACTATTTTTTTTGGGGCGGGAAATTAAACGGAGTCACCTAGTGCAG | 14100 fluorescence intensity (a.u.) |

| Sequence | binding signal |
| --- | --- |
| GTCATTTATTTTTACCAACGTTTGACTATTCGTCTTATTTCGGAGTCACCTAGTGCAG | 9430 fluorescence intensity (a.u.) |
| GTGTTAGGTGCTGAGATTTTTGTACTTGCTTTATTATTTTCGGAGTCACCTAGTGCAG | 8860 fluorescence intensity (a.u.) |
| CCTTAACACTTAATCCATGTGATGCATCTGTCATGCAACTCGGAGTCACCTAGTGCAG | 8250 fluorescence intensity (a.u.) |
| CATATGCACTAACAAAACCGAGTAGGAGGGTGGGTATTTGCGGAGTCACCTAGTGCAG | 8580 fluorescence intensity (a.u.) |
| GTTGGGTGGGTTTCCCGTCTCCTTCCGATTGCTGAGTAGCCGGAGTCACCTAGTGCAG | 19100 fluorescence intensity (a.u.) |
| CCGCCGTTGACTTTTTGTCTAACGTTTGACCATTCGTCTTCGGAGTCACCTAGTGCAG | 36200 fluorescence intensity (a.u.) |
| GTGTGTGGGTGGTGGTATATTTTTTTTCTTTCTCTTGGTTCGGAGTCACCTAGTGCAG | 12800 fluorescence intensity (a.u.) |
| CTGTATTCATTAGGGTGGGACTGTATACTATAGTTATTATCGGAGTCACCTAGTGCAG | 15700 fluorescence intensity (a.u.) |
| TCATAATGCATCAATCTATTACTTTAGCTATCTATTTATACGGAGTCACCTAGTGCAG | 9530 fluorescence intensity (a.u.) |
| GAGTAGTAAGTTATATCCCTCAACCATTTCACTTCACACACGGAGTCACCTAGTGCAG | 9600 fluorescence intensity (a.u.) |
| AGGGGAGAGGAGGGGAGGCGGCGCGGCGGCGAGGAGGGGACGGAGTCACCTAGTGCAG | 10200 fluorescence intensity (a.u.) |
| GGATACGGCACCTTTGCGAGCTGCGTCGACCGCTCCGCCGCGGAGTCACCTAGTGCAG | 9650 fluorescence intensity (a.u.) |
| GCTAGACTATCATCAGCAAGCTAGCAATTAAAGGCCTTGTCGGAGTCACCTAGTGCAG | 64200 fluorescence intensity (a.u.) |
| TTTGCTCCACACCACACAACACACATTGTACGGCGTTGCTCGGAGTCACCTAGTGCAG | 8210 fluorescence intensity (a.u.) |
| TTTGGTTGCTTGCCTTCTTTATCGGCAAAATTTGCTATAGCGGAGTCACCTAGTGCAG | 8970 fluorescence intensity (a.u.) |
| GCAACACCTCCCCTGTTCTTGCTCTGTTTCCTCACTCTGTCGGAGTCACCTAGTGCAG | 10200 fluorescence intensity (a.u.) |
| CCTCTCGGGCGCCTCTCCTCTCCATCATTCCTCCCACTGCCGGAGTCACCTAGTGCAG | 9880 fluorescence intensity (a.u.) |
| CGGAGAGGGAGGGGAGCTAGGGTTTTTCGGGGCGGGGATGCGGAGTCACCTAGTGCAG | 27600 fluorescence intensity (a.u.) |
| AATGCAACCATTAAGTTGTCGTTTAGTTGACTTTGTCTACCGGAGTCACCTAGTGCAG | 8690 fluorescence intensity (a.u.) |
| GTTGGAGTTGGAGGAGGTGGTGCCGTGGTGGGGATTGATGCGGAGTCACCTAGTGCAG | 10500 fluorescence intensity (a.u.) |
